# Measurements: the supplement of paper PMC11732987, “Enantioselective OTUD7B fragment discovery through chemoproteomics screening and high-throughput optimisation” (Communications Chemistry, 2025)
# Unmarked numbers belong to inactive results.
# Assays:
# Test in all cases: log2 ratio of Biotin-Ahx-Ub-VS probe labelling (fragment/DMSO); higher = less target engagement (more negative = stronger competition), active = hit call of the paper (q ≤ 0.05, log2 ratio ≤ -1)
# Conditions in all cases: compound concentration: 200 uM; treatment time: 3 h
# OTUD6B = biological target: T1, OTUD6B (UniProt Q8N6M0)
# T1 sequence (whole entry): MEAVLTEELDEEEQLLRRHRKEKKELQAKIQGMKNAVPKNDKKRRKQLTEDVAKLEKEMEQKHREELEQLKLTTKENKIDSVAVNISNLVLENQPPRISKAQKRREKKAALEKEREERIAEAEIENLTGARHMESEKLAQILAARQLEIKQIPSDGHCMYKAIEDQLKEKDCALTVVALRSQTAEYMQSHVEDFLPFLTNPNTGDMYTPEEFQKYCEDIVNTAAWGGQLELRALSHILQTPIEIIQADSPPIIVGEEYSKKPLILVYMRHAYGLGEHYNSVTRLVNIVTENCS
# How it was run: (§1)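 HEK293T lysate in Tris/CHAPS/IGEPAL buffer with protease inhibitors (495 µg per sample) was given fragment at 200 µM or vehicle for 3 h, in triplicate. It then received Biotin-Ahx-Ub-VS at 0.5 µM final for 1 h. Labelled DUBs were NeutrAvidin-enriched, digested with LysC and trypsin, and run by diaPASEF LC-MS/MS. Values are average log2 fragment/vehicle ratios by unpaired t-test on global-median-normalised Spectronaut quantities of proteins with ≥2 unique peptides.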
# OTUD7B = biological target: T2, OTUD7B (UniProt Q6GQQ9)
# T2 sequence (whole entry): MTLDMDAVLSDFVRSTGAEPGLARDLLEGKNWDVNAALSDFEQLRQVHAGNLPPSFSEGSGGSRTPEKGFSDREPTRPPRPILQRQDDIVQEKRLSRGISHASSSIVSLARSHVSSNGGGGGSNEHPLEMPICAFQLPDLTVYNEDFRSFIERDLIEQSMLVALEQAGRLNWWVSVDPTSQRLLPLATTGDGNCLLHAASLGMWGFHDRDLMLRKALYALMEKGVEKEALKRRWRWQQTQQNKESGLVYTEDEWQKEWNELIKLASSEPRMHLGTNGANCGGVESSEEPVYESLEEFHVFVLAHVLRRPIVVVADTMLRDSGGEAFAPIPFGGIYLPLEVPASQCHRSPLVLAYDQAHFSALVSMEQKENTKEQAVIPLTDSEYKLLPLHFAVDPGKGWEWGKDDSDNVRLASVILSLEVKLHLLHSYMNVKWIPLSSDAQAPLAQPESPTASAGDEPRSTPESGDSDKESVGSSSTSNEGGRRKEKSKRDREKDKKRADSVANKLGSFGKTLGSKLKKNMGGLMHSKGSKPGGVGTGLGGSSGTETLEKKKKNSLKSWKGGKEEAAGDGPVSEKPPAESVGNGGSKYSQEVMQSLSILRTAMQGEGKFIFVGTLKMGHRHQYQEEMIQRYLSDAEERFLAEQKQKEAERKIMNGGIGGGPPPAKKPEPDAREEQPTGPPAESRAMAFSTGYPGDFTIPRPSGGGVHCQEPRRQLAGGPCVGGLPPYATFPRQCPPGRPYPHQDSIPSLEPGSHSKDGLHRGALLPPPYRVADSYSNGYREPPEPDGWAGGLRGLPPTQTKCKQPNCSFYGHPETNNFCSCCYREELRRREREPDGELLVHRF
# How it was run: as §1
# PRPF8 = PRPF8 (UniProt Q6P2Q9)
# How it was run: as §1
# PSMD7 = biological target: T3, PSMD7 (UniProt P51665)
# T3 sequence (whole entry): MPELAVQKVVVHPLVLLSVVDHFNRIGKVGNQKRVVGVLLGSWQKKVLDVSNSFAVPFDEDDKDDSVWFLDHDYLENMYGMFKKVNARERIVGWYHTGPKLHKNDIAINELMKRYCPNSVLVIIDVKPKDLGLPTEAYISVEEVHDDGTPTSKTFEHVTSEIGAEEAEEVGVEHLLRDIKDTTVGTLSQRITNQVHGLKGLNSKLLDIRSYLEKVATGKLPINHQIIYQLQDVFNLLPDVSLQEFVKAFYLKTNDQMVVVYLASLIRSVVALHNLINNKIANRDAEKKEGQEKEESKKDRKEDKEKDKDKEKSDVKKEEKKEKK
# How it was run: as §1
# UCHL1 = UCHL1 (UniProt P09936)
# Chain of UCHL1 (P09936 whole entry, looked up): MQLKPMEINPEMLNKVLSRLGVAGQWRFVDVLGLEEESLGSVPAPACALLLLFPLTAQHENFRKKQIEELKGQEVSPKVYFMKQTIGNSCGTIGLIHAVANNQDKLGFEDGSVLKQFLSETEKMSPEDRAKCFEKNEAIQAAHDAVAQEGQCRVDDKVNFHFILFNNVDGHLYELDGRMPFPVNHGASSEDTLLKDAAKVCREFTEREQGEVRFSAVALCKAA
# How it was run: as §1
# UCHL3 = biological target: T4, UCHL3 (UniProt P15374)
# T4 sequence (whole entry): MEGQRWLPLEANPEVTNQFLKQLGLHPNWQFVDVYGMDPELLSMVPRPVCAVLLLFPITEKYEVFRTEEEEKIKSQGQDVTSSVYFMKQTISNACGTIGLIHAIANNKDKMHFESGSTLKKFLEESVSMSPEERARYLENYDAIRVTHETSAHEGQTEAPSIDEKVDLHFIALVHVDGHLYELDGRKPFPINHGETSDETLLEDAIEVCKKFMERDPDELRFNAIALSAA
# How it was run: as §1
# UCHL5 = biological target: T5, UCHL5 (UniProt Q9Y5K5)
# T5 sequence (whole entry): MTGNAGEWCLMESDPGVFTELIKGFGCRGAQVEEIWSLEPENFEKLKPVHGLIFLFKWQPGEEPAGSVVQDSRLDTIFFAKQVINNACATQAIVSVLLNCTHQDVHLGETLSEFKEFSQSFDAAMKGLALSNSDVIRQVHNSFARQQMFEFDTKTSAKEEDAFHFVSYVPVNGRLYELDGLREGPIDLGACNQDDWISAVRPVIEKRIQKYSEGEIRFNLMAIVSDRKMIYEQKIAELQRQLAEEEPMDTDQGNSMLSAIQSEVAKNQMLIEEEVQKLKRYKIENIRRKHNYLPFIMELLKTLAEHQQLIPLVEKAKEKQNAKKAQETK
# How it was run: as §1
# USP10 = USP10 (UniProt Q14694)
# Chain of USP10 (Q14694 whole entry): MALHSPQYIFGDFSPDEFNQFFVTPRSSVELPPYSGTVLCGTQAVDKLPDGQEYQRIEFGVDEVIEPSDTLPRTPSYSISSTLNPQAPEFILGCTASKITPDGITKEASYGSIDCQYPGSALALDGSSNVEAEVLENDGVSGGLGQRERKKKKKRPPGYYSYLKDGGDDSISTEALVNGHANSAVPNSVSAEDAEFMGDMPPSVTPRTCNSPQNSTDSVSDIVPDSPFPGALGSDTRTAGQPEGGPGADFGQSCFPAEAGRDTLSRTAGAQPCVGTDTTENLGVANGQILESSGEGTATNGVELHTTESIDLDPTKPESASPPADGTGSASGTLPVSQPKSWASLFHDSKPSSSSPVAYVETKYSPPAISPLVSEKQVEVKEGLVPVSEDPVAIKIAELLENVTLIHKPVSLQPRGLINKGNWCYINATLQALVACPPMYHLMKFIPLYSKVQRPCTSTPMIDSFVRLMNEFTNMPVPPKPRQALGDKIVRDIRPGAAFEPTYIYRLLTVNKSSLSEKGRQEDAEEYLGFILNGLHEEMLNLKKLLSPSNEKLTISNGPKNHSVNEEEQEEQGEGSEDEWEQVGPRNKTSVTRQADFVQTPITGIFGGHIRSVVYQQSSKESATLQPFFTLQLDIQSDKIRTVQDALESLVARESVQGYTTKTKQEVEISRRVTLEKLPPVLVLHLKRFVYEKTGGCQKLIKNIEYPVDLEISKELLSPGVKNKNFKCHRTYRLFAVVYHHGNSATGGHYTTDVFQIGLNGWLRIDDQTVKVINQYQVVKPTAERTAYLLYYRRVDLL
# How it was run: as §1
# USP15 = biological target: T6, USP15 (UniProt Q9Y4E8)
# T6 sequence (whole entry): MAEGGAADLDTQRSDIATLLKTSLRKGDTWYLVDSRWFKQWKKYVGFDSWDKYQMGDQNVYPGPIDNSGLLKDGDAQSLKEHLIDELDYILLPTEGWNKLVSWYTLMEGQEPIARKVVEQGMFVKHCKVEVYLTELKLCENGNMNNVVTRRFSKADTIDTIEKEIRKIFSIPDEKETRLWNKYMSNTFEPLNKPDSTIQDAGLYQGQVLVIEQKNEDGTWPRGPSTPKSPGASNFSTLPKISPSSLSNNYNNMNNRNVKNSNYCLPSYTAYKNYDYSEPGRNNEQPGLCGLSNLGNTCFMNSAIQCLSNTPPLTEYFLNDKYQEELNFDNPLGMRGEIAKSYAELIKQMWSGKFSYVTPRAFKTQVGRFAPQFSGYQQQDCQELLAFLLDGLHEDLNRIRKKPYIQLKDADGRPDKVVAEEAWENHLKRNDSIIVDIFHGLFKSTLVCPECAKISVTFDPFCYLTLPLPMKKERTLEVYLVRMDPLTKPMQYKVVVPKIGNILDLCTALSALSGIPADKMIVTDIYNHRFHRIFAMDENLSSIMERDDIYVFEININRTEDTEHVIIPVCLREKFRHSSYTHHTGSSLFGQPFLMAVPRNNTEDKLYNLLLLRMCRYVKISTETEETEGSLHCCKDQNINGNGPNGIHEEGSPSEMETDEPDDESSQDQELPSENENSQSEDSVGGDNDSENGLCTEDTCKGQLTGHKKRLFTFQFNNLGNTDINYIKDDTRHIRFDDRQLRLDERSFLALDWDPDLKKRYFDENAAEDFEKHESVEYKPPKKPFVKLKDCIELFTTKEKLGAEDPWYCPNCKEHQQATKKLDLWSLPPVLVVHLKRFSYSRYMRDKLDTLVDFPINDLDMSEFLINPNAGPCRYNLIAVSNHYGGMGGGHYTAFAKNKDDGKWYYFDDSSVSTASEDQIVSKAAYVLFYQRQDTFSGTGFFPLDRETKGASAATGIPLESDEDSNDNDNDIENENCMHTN
# How it was run: as §1
# USP16 = USP16 (UniProt Q9Y5T5)
# Chain of USP16 (Q9Y5T5 whole entry, looked up): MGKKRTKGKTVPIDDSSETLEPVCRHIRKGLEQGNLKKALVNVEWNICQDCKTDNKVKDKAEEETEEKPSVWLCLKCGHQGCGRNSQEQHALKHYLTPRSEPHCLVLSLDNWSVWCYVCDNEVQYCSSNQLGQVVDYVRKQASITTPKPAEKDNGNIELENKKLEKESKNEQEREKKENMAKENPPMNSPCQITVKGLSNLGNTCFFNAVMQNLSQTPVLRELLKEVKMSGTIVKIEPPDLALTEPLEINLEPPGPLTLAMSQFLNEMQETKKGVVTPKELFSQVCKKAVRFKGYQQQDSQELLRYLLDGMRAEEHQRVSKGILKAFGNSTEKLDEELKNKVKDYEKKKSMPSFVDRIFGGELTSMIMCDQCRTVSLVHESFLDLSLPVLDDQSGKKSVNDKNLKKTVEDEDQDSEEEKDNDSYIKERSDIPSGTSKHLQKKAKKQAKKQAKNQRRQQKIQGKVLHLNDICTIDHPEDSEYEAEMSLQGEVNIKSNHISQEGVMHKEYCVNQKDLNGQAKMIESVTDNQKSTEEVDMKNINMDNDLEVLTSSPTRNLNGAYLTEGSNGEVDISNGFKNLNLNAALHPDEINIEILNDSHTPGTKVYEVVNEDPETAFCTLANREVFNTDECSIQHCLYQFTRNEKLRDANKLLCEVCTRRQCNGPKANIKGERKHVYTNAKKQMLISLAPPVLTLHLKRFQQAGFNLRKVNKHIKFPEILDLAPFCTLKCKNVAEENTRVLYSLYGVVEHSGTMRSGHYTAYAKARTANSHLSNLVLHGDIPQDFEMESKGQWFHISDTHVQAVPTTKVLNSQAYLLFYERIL
# How it was run: as §1
structure (smiles),measurement,setting,value
Cc1ccc(CC(CO)CNC(=O)CCl)cc1 (stereo not given),log2 ratio of Biotin-Ahx-Ub-VS probe labelling,OTUD6B,-0.264
same,log2 ratio of Biotin-Ahx-Ub-VS probe labelling,OTUD7B,-1.12 (active)
same,log2 ratio of Biotin-Ahx-Ub-VS probe labelling,PRPF8,-0.059
same,log2 ratio of Biotin-Ahx-Ub-VS probe labelling,PSMD7,-0.169
same,log2 ratio of Biotin-Ahx-Ub-VS probe labelling,UCHL1,-1.92 (active)
same,log2 ratio of Biotin-Ahx-Ub-VS probe labelling,UCHL3,-0.121
same,log2 ratio of Biotin-Ahx-Ub-VS probe labelling,UCHL5,-0.474
same,log2 ratio of Biotin-Ahx-Ub-VS probe labelling,USP10,-0.0682
same,log2 ratio of Biotin-Ahx-Ub-VS probe labelling,USP15,-0.199
same,log2 ratio of Biotin-Ahx-Ub-VS probe labelling,USP16,0.217
